# Measurements from PubChem BioAssay AID489017 (The Scripps Research Institute Molecular Screening Center, 2010).
# The source made the active and inactive calls. How the calls were made is not given here.
# Test system: Phorbol Ester
# Test: off-target binding and CYP450 inhibition panel, profiling panel, selectivity assay for S1P4 antagonist project, biochemical, Ricerca HitProfilingScreen (AID 489017)
# Conditions: Ricerca receptor/enzyme binding panel plus CYP450, at 10 µM, stronger effect = higher value
smiles,measurement,value
CCc1cccc(CC)c1NC(=O)c1ccc(-c2cc(Cl)ccc2Cl)o1,inhibition,-12% (inactive)
